In PubChem BioAssay (EPA / NIEHS) one finds AC50 and outcome data, which are given here for 33 compounds.

Records with an inconclusive call do not appear. The source holds several records for some structures; these can differ, active in one and inactive in another. Activity calls are given as the source filed them. How the source made its calls: active means hit-call score of the fitted dose curve at least 0.9, where 1 is the maximum; inconclusive means response in the unintended direction; inactive means score below 0.9.

Chain of human MET Proto-Oncogene, Receptor Tyrosine Kinase (MET), MET (gene 4233) (P08581 whole entry, looked up): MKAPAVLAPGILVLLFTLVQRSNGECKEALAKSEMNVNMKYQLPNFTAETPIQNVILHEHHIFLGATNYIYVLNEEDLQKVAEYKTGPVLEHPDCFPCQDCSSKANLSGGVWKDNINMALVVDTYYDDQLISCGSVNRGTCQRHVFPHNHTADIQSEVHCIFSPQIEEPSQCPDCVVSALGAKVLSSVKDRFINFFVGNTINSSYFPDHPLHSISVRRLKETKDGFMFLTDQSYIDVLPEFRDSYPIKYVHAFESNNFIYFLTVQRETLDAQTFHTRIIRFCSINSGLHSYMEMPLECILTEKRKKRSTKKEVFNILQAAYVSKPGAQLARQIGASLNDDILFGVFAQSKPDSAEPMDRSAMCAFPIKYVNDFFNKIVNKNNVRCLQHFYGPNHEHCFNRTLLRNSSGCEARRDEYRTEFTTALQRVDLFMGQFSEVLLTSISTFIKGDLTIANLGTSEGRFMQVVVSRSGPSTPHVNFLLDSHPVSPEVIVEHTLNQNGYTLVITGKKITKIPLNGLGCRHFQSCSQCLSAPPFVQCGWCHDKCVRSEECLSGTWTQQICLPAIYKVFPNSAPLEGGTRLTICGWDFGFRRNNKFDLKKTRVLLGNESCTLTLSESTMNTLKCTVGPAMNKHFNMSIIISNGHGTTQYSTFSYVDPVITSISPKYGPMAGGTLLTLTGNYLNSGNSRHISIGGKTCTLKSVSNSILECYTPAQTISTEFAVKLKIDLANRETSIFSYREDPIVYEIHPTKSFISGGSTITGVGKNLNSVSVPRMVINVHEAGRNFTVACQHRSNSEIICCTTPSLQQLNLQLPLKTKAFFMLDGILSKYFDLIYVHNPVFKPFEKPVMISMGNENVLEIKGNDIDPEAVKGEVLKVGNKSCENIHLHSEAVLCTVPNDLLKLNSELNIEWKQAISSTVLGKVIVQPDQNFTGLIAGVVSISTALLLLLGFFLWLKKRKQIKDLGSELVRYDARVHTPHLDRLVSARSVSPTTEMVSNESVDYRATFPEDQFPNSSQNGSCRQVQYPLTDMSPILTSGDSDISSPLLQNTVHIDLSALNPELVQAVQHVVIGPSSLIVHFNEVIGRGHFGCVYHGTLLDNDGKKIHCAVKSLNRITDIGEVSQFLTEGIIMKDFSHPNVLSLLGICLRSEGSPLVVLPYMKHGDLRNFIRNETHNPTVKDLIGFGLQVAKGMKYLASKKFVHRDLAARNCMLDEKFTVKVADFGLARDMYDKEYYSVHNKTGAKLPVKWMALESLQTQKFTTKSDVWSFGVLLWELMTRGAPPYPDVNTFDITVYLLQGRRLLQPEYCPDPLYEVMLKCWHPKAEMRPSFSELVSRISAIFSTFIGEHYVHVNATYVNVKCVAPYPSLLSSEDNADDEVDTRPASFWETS
Chain of human Phosphatase and Tensin Homolog (PTEN), PTEN (gene 5728) (P60484 whole entry, looked up): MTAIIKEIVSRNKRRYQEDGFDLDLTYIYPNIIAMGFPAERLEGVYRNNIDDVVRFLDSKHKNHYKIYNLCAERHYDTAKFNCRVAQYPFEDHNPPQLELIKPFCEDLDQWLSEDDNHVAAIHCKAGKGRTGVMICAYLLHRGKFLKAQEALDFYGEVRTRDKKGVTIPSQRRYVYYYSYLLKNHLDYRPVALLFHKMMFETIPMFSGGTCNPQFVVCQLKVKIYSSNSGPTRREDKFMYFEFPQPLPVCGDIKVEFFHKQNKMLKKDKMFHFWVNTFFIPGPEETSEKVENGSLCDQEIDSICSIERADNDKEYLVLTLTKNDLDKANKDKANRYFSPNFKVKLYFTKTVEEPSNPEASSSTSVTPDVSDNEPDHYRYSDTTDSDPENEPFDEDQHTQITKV
Chain of human Acetylcholinesterase (AChE), ACHE (gene 43) (P22303 whole entry, looked up): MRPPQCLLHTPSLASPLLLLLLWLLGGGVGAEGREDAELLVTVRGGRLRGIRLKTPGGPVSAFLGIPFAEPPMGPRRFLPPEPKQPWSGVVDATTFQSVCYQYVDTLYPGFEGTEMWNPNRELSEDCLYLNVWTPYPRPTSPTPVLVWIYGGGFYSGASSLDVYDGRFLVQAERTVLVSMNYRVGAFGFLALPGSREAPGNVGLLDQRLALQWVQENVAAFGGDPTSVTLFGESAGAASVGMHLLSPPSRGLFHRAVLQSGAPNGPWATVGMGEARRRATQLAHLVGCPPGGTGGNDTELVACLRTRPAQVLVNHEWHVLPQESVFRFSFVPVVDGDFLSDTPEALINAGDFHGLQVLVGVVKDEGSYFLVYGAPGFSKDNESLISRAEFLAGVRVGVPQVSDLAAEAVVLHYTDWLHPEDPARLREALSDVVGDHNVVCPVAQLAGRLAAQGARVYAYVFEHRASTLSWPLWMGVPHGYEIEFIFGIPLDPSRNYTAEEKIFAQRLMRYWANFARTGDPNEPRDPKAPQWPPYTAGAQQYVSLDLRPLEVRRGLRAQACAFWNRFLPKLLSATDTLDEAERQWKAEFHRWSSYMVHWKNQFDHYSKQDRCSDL
Chain of human AMP-activated Protein Kinase, alpha 1 (AMPKa1), PRKAA1 (gene 5562) (Q13131 whole entry, looked up): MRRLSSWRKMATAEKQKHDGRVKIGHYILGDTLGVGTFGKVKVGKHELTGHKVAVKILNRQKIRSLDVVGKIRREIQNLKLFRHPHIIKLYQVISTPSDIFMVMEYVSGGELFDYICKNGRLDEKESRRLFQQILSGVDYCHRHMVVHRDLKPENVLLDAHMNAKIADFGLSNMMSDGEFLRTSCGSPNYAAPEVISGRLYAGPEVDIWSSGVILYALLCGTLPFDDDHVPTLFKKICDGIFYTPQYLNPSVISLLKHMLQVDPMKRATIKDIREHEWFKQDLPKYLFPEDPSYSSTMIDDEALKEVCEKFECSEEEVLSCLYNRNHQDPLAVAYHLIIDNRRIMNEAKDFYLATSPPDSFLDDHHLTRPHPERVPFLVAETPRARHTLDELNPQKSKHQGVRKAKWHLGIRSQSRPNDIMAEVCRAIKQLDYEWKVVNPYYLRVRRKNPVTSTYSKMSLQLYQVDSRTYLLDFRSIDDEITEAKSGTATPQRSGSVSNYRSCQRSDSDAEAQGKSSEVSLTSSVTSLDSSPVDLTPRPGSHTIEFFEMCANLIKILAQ

For the first experiment, the target named is rat CYP1A2, Cyp1a2 (gene 24297) (UniProt P04799). Briefly: NVS_ADME_rCYP1A2: NovaScreen (NVS) CYP450-related Enzyme Activity (ADME) Assay for rat CYP1A2 (AID 2283115). Put shortly:
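Cell-free recombinant rat enzyme with fluorogenic substrate, read by fluorescence intensity 1 hour after dosing. Loss of signal versus acetonitrile negative control; primary screen at 10 uM in duplicate, actives followed in concentration series.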
For orientation: AC50 means the concentration giving half of the maximal activity seen. On to `CCN(CC)c1ccc2c(C)cc(=O)oc2c1`, for which the AC50 is 8.15 µM (active).

As for `CNNCc1ccc(C(=O)NC(C)C)cc1`, the result was inactive.

With `CCCCCCC(C)OC(=O)CCCCC(=O)OC(C)CCCCCC` (stereo not drawn), the call was inactive.

With `c1ccc2c(c1)c1cccc3ccc4cccc2c4c31`, the compound was called inactive.

On to `O=C1c2ccccc2C(=O)c2c(O)ccc(O)c21`, for which the call was inactive.

Take `O=C1OC2(c3cc(Br)c(O)c(Br)c3Oc3c2cc(Br)c(O)c3Br)c2c(Cl)c(Cl)c(Cl)c(Cl)c21`: the result was inactive.

Turning to `CCOC(=O)C1=NOC(c2ccccc2)(c2ccccc2)C1`, the result was inactive.

As to `c1ccc2sc(SN(C3CCCCC3)C3CCCCC3)nc2c1`, the result was inactive.

Consider `NC(=S)NNC(N)=S`, for which the compound was classed as inactive.

The target in another experiment is human Acetylcholinesterase (AChE), ACHE (gene 43) (UniProt P22303). In words: NVS_ENZ_hAChE: NovaScreen (NVS) Enzymatic Assay for human Acetylcholinesterase (AChE) (AID 2283129). Put shortly:
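Cell-free colorimetric enzyme-activity assay; compounds read 0.33 hour after dosing, loss of signal vs DMSO baseline. Primary screen in duplicate at 25 uM single concentration, with active compounds retested in concentration series.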
In the case of `CCCCCCCC(=O)O`, the call was inactive.

Consider `O=C1OC(c2ccc(O)cc2)(c2ccc(O)cc2)c2ccccc21`, for which the compound was classed as inactive.

As for `CCCCC(CC)COC(=O)CCCCCCCCC(=O)OCC(CC)CCCC` (stereo not drawn), the AC50 is 16.7 µM (active).

For the compound `CCCCC(CC)COP(=O)(OCC(CC)CCCC)OCC(CC)CCCC` (stereo not drawn), the AC50 was 32.7 µM (active).

`CCN(C(=O)c1cc(C)cc(OC[C@H](C)Nc2ccncc2)c1)C(C)C`: the AC50 was 6.7 µM (active).

`CCCCC(CC)COC(=O)c1ccc(C(=O)OCC(CC)CCCC)cc1` (stereo not drawn): the result was inactive.

Regarding `CCN(CC)CCNc1ccc(CNC=O)c2sc3ccc(OC)cc3c(=O)c12`, the AC50 was 13.9 µM (active).

On to `CC/C(=C(\c1ccccc1)c1ccc(OCCN(C)C)cc1)c1ccccc1`, for which the AC50 was 17 µM (active).

As to `CC[C@H]1CC[C@H](NCc2cc3c(cc2OC)[C@H]2C[C@H]2C(=O)N3C)[C@H](c2ccccc2)N1`, the AC50 was 20.5 µM (active).

For `COC(=O)c1ccccc1S(=O)(=O)NC(=O)Nc1nc(OC(F)F)cc(OC(F)F)n1`, the result was inactive.

On to `CCCCCOC(C)=O`, for which the call was inactive.

For `CCCCC(CC)COC(=O)CCCCCCCC(=O)OCC(CC)CCCC` (stereo not drawn), the outcome was inactive.

For the compound `c1ccc2c(c1)-c1cccc3c1c-2cc1ccccc13`, the outcome was inactive.

On to `CC(C)CCCCCCCOC(=O)CCCCC(=O)OCCCCCCCC(C)C`, for which the AC50 is 7.43 µM (active).

Consider `CCCCCCC(CCCCCCCCCCC(=O)OCC(COC(C)=O)OC(C)=O)OC(C)=O` (stereo not drawn), for which the compound was called inactive.

The next experiment concerns the target human AMP-activated Protein Kinase, alpha 1 (AMPKa1), PRKAA1 (gene 5562) (UniProt Q13131). Briefly: NVS_ENZ_hAMPKa1: NovaScreen (NVS) Enzymatic Assay for human AMP-activated Protein Kinase, alpha 1 (AMPKa1) (AID 2283130). In a few lines: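 Recombinant human AMPKα1 activity was measured cell-free by fluorescent substrate conversion with electrophoretic mobility-shift separation, 1 h after dosing. Duplicate single-point screening was at 25 uM; actives (≥30% inhibition) were retested in concentration-response up to 50 uM.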
Turning to `CCCCCCCC(=O)O`, the outcome was inactive.

On to `CN(C)C(=O)NC1(c2ccccc2)CCN(CC[C@@]2(c3ccc(F)c(F)c3)CN(C(=O)c3ccccc3)CCO2)CC1`, for which the outcome was inactive.

Take `CCN(CC)CCNc1ccc(CNC=O)c2sc3ccc(OC)cc3c(=O)c12`: the result was inactive.

On to `CC/C(=C(\c1ccccc1)c1ccc(OCCN(C)C)cc1)c1ccccc1`, for which the call was inactive and the AC50 was 25.4 µM (active).

As to `CC(C)CCCCCCc1ccc(O)cc1`, the compound was called inactive.

On to `CNC(=O)[C@H]1O[C@@H](n2cnc3c(NCc4cc(Cl)ccc4OCc4cc(C)no4)ncnc32)[C@H](O)[C@@H]1N`, for which the outcome was inactive.

Take `Cc1nc(-c2ccc3c(c2)CCN(CCC2CCC(NC(=O)/C=C/c4ccc(F)cc4)CC2)CC3)no1` (stereo not drawn): the call was inactive.

Take `CCOC(N)=O`: the result was inactive.

In a further experiment the target is human Fibroblast Growth Factor Receptor 1 (FGFR1), FGFR1 (gene 2260) (UniProt P11362). Briefly: NVS_ENZ_hFGFR1: NovaScreen (NVS) Enzymatic Assay for human Fibroblast Growth Factor Receptor 1 (FGFR1) (AID 2283159).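 On AC50: hits lower the signal so potencies describe inhibitors of the kinase.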 In a few lines: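 Cell-free recombinant kinase with fluorescent substrate, product separated by electrophoretic mobility shift; read 1 hour after dosing, loss of signal relative to DMSO. Initial screen in duplicate at 25 uM, actives followed in concentration series.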
Chain of human Fibroblast Growth Factor Receptor 1 (FGFR1), FGFR1 (gene 2260) (P11362 whole entry, looked up): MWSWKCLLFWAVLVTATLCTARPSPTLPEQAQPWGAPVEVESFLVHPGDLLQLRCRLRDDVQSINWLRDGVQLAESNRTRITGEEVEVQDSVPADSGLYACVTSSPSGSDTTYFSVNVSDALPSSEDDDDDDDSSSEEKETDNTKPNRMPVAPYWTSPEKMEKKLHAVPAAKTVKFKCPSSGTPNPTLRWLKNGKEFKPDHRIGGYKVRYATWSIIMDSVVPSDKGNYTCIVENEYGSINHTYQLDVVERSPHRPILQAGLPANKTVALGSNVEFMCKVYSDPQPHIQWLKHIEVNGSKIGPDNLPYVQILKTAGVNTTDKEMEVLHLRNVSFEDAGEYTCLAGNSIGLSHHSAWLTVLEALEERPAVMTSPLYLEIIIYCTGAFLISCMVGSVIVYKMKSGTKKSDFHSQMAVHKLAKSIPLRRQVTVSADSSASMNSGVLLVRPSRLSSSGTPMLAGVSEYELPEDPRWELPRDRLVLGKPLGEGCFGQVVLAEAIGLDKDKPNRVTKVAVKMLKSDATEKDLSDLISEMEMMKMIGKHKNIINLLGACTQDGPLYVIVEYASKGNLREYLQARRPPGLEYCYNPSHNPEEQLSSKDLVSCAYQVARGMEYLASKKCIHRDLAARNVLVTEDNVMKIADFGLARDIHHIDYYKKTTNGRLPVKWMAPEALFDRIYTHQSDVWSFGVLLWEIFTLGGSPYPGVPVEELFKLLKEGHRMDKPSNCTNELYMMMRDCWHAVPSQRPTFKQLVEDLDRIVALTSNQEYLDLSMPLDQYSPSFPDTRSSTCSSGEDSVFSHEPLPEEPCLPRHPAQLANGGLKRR
For `CCCCCCCC(=O)O`, the compound was classed as inactive.

Regarding `CN(C)C(=O)NC1(c2ccccc2)CCN(CC[C@@]2(c3ccc(F)c(F)c3)CN(C(=O)c3ccccc3)CCO2)CC1`, the outcome was inactive.

In the case of `CCN(CC)CCNc1ccc(CNC=O)c2sc3ccc(OC)cc3c(=O)c12`, the result was inactive.

Consider `CC/C(=C(\c1ccccc1)c1ccc(OCCN(C)C)cc1)c1ccccc1`, for which the AC50 is 33.5 µM (active).

Regarding `CC(C)CCCCCCc1ccc(O)cc1`, the call was inactive.

In the case of `CNC(=O)[C@H]1O[C@@H](n2cnc3c(NCc4cc(Cl)ccc4OCc4cc(C)no4)ncnc32)[C@H](O)[C@@H]1N`, the compound was called inactive.

Turning to `CC[C@H](C)C(=O)O[C@H]1C[C@@H](C)C=C2C=C[C@H](C)[C@H](CC[C@@H]3C[C@@H](O)CC(=O)O3)[C@H]21`, the compound was classed as inactive.

As for `Cc1nc(-c2ccc3c(c2)CCN(CCC2CCC(NC(=O)/C=C/c4ccc(F)cc4)CC2)CC3)no1` (stereo not drawn), the AC50 is 5.82 µM (active).

On to `CC(C)NCC(O)c1ccc(O)c(O)c1` (stereo not drawn), for which the compound was called inactive.

Another experiment has as its target Protein deacetylase HDAC6 (Homo sapiens) (UniProt Q9UBN7). In words: NVS_ENZ_hHDAC6: NovaScreen (NVS) Enzymatic Assay for human Histone Deacetylase 6 (HDAC6) (AID 2283164). Put shortly:
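Recombinant human HDAC6 with fluorescent substrate, 1 h; product separated from substrate by electrophoretic mobility shift. Primary screen in duplicate at 25 uM; actives retested singly in concentration-response up to 50 uM, fitted relative to DMSO.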
For `CC(C)CCCCCCc1ccc(O)cc1`, the compound was classed as inactive.

Consider `CC[C@H](C)C(=O)O[C@H]1C[C@@H](C)C=C2C=C[C@H](C)[C@H](CC[C@@H]3C[C@@H](O)CC(=O)O3)[C@H]21`, for which the call was inactive.

Take `CCc1ccc(O)c(C(C)(C)C)c1`: the outcome was inactive.

The next experiment has as its target human MET Proto-Oncogene, Receptor Tyrosine Kinase (MET), MET (gene 4233) (UniProt P08581). In words: NVS_ENZ_hMet: NovaScreen (NVS) Enzymatic Assay for human MET Proto-Oncogene, Receptor Tyrosine Kinase (MET) (AID 2283180). In a few lines: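 Cell-free MET kinase assay using recombinant protein and fluorescent substrate, with mobility-shift separation; read 1 h after dosing. Primary duplicate at 25 uM; actives in singleton concentration-response to 50 uM maximum. Signal loss versus DMSO.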
`CCN(CC)CCNc1ccc(CNC=O)c2sc3ccc(OC)cc3c(=O)c12`: the outcome was inactive.

With `CC/C(=C(\c1ccccc1)c1ccc(OCCN(C)C)cc1)c1ccccc1`, the outcome was inactive.

`CC(C)CCCCCCc1ccc(O)cc1`: the outcome was inactive.

As to `O=C1NC(=O)C(c2ccccc2)(c2ccccc2)N1`, the compound was called inactive.

Another experiment concerns the target human Phosphatase and Tensin Homolog (PTEN), PTEN (gene 5728) (UniProt P60484). Briefly: NVS_ENZ_hPTEN: NovaScreen (NVS) Enzymatic Assay for human Phosphatase and Tensin Homolog (PTEN) (AID 2283203). In a few lines:
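Cell-free recombinant human PTEN with fluorescent substrate; product separated by electrophoretic mobility shift and read by fluorescence 1 h after dosing. Primary screen in duplicate at 25 uM, actives followed in concentration series versus DMSO.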
`CC(C)CCCCCCc1ccc(O)cc1`: the compound was called inactive.

For `O=C1OC2(c3cc(Br)c(O)c(Br)c3Oc3c2cc(Br)c(O)c3Br)c2c(Cl)c(Cl)c(Cl)c(Cl)c21`, the AC50 was 0.851 µM (active).

Consider `CC[C@H](C)C(=O)O[C@H]1C[C@@H](C)C=C2C=C[C@H](C)[C@H](CC[C@@H]3C[C@@H](O)CC(=O)O3)[C@H]21`, for which the compound was called inactive.

The target of a further experiment is human Tyrosine Protein Kinase Receptor Tie-2 (Tie2), TEK (gene 7010) (UniProt Q02763). In words: NVS_ENZ_hTie2: NovaScreen (NVS) Enzymatic Assay for human Tyrosine Protein Kinase Receptor Tie-2 (Tie2) (AID 2283225). Put shortly: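 Recombinant human Tie2 kinase activity was read cell-free by fluorescence with electrophoretic mobility shift, 1 hour after dosing. The screen used 25 uM in duplicate, then concentration-response up to 50 uM. Signal loss was scored against DMSO.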
Chain of human Tyrosine Protein Kinase Receptor Tie-2 (Tie2), TEK (gene 7010) (Q02763 whole entry, looked up): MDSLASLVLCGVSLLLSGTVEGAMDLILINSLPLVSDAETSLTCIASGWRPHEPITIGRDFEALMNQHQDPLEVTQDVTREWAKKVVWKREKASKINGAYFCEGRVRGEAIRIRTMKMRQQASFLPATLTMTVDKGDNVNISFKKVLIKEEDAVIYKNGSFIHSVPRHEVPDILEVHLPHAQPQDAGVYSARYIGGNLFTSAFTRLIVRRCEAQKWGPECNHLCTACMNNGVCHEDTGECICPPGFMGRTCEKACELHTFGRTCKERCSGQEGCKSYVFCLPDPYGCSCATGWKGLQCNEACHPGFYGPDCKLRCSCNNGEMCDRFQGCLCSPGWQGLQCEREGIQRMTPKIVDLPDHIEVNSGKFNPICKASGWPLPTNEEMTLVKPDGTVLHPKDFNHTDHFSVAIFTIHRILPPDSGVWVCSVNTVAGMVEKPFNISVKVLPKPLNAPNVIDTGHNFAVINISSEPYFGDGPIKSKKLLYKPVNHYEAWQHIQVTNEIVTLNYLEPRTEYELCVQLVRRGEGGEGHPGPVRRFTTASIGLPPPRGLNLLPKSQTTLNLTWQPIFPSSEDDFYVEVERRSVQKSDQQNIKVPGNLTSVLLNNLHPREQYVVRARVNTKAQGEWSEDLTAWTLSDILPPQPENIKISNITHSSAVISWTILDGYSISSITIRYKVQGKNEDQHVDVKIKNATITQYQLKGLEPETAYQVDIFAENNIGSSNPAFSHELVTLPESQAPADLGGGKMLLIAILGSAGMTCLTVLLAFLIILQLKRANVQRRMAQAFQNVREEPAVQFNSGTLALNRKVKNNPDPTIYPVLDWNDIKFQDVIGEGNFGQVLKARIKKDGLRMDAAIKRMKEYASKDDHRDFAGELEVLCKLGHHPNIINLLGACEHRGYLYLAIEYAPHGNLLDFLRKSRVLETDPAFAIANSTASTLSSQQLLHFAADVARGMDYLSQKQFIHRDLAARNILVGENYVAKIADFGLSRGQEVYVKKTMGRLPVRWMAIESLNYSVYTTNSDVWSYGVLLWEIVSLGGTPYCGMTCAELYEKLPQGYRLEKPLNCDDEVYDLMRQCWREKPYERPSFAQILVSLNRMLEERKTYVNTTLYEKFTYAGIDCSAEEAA
Consider `CCCCCCCC(=O)O`, for which the outcome was inactive.

As to `CN(C)C(=O)NC1(c2ccccc2)CCN(CC[C@@]2(c3ccc(F)c(F)c3)CN(C(=O)c3ccccc3)CCO2)CC1`, the call was inactive.

In the case of `CCN(CC)CCNc1ccc(CNC=O)c2sc3ccc(OC)cc3c(=O)c12`, the outcome was inactive.

As for `CC/C(=C(\c1ccccc1)c1ccc(OCCN(C)C)cc1)c1ccccc1`, the outcome was inactive.

Take `CC[C@H](C)C(=O)O[C@H]1C[C@@H](C)C=C2C=C[C@H](C)[C@H](CC[C@@H]3C[C@@H](O)CC(=O)O3)[C@H]21`: the outcome was inactive.

With `Cc1nc(-c2ccc3c(c2)CCN(CCC2CCC(NC(=O)/C=C/c4ccc(F)cc4)CC2)CC3)no1` (stereo not drawn), the AC50 was 16.2 µM (active).
